Assay results: PubChem BioAssay (NCATS)
“And” between values parts separate entries of the source, which are not always exact repeats. Equal values may be shown once. Results filed as inconclusive are left out. The source made the active and inactive calls. Unless noted, calls come from the whole dose curve; as a rule, active = well fitted curve in the direction sought with a large enough effect; inconclusive = small, poorly fitted or top-dose-only effect, or another doubt; inactive = no such curve, though single readings can be large; an effect the other way counts as inactive or inconclusive.

What was measured:
[1] = qHTS for compounds that reverse cellular toxicity of Amyloid beta (A-beta) peptide in yeast: LOPAC Validation Assay (AID 720559); details: Potency: rescue of growth toxicity;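 note: plate controls were DMSO for no effect and equimolar ferric chloride plus clioquinol rescue for full effect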
In short: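 Rescue of A-beta toxicity was scored as yeast growth by 600 nm absorbance after 48 hr at 30 C with compound. Normalization used DMSO (negative) and equimolar ferric chloride plus clioquinol (positive).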

[2] = qHTS for Activators of Parkin Expression: LOPAC Validation Assay (FLuc Reporter) (AID 720573; note: potency is the fitted concentration of half-maximal effect)
In short: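 FLuc signal from Parkin-promoter coincidence reporter neuronal cells, normalized to DMSO and positive control (100%). Cells (1,500/well) pre-incubated 24 h, then exposed to LOPAC compounds in 7-point dose response for 24 h at 37 C, 5% CO2.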

[3] = target: T1, Hexokinase-4 (Homo sapiens) + Glucokinase regulatory protein (Homo sapiens) (UniProt P35557+Q14397); assay: qHTS assay for inhibitors of recombinant human GCK-GKRP interaction: Diaphorase-coupled assay (AID 743205)
In short: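 A kinetic fluorescence read (Ex 525/Em 590 nm, every minute for 30 minutes) tracked resorufin from a G6PDH-diaphorase coupled GCK reaction. It contained 10 nM GST-GCK, 10 nM FLAG-GKRP, 5 mM glucose, 0.4 mM ATP in Hepes pH 7.6. Normalized to with/without-enzyme DMSO controls.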

[4] = target: T1, Hexokinase-4 (Homo sapiens) + Glucokinase regulatory protein (Homo sapiens); assay: qHTS assay for inhibitors of recombinant human GCK-GKRP interaction: ADP-Glo assay (AID 743206);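 note: plate controls were DMSO plus enzyme for no effect and no enzyme for full effect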
In short: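 GST-GCK and FLAG-GKRP (15 nM each in the dispensed mix, with 2 uM S6P) react with 0.4 mM ATP and 5 mM glucose (final) in Hepes pH 7.6 for 60 min at room temperature. ADP is measured by ADP-Glo luminescence.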

[5] = target: T1, Hexokinase-4 (Homo sapiens) + Glucokinase regulatory protein (Homo sapiens); assay: qHTS assay for inhibitors of recombinant human GCK-GKRP interaction: HTRF assay (AID 743207);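 note: 0% = DMSO with GCK present and -100% = DMSO wells lacking GCK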
In short: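 After 60 min equilibration at room temperature with anti-FLAG XL665 and anti-GST antibodies, FRET ratio (665/615 nm, excitation 320 nm) was read. Proteins: GST-GCK and FLAG-GKRP, each 5 nM, plus 2 uM S6P, pH 7.1 buffer; GCK-free wells define minimum signal.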

[6] = qHTS Assay for Identifying Gametocytocidal Compounds (AID 743244); note: potency is the fitted concentration of half-maximal effect;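 for max response: % is set by controls: 0 for no effect and ±100 for the full control effect; actives lower the fluorescent signal which means gametocytes are killed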; details: P. falciparum 3D7 stage III-V gametocytes, alamarBlue, 72 h; max response: active compounds read low
In short: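 Using 20,000 stage III–V 3D7 gametocytes per well, compounds were incubated 72 h under 37 °C/5% CO2. Viability was then assessed by 24 h alamarBlue reduction, measured fluorometrically at 525/598 nm.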

[7] = qHTS for Activators of Parkin Expression: LOPAC Validation Assay (NLuc Reporter) (AID 720572;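 note: 0% = DMSO and 100% = positive control compound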)
In short: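 Parkin promoter-driven FLuc/NLuc neuronal reporter cells; 24 h plating, 7-pt dose response, 24 h at 37 C/5% CO2; FLuc then NanoLuc reagent, 10 min each, luminescence; DMSO/positive control normalized.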

[8] = qHTS assay for small molecule agonists of the antioxidant response element (ARE) signaling pathway measured by Nrf2-dependant transcriptional activity (AID 720636; active = well fitted curve in the direction sought with a large enough effect in the repeat runs; an effect the other way counts as inactive or inconclusive; note: potency is the fitted concentration of half-maximal effect)
In short: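 Cells: ARE-luc HepG2 with Nrf2-responsive luciferase. Medium contained 1% dialyzed FBS. Compound exposure lasted 16 hr at 37 C and 5% CO2, followed by ONE-Glo luciferase detection.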

[9] = qHTS assay for small molecule agonists of the antioxidant response element (ARE) signaling pathway measured by Nrf2-dependant transcriptional activity - cell viability counter screen (AID 720653; active = well fitted curve in the direction sought with a large enough effect in the repeat runs; an effect the other way counts as inactive or inconclusive; note: % is set by controls: 0 for no effect and ±100 for the full control effect); details: ARE-bla HepG2 viability, CellTiter-Glo ATP luminescence, 16 h; max response: active compounds read low
In short: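 Cytotoxicity counter screen: intracellular ATP quantified by CellTiter-Glo luminescence in the same ARE-bla HepG2 plates, after 16 h compound exposure and a 2 h beta-lactamase substrate step.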

[10] = qHTS assay for small molecule antagonists of the retinoid-related orphan receptor gamma (ROR-gamma) signaling pathway - cell viability counter screen (AID 720652; active = well fitted curve in the direction sought with a large enough effect in the repeat runs; an effect the other way counts as inactive or inconclusive;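 note: series mostly up to about 92 µM; compound exposure lasted 16 hr before ATP read; % is set by controls: 0 for no effect and ±100 for the full control effect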)
In short: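 Luminescence from CellTiter-Glo after 30 min at room temperature reported cellular ATP as the cytotoxicity measure. Cells were the CHO reporter line with doxycycline-induced ROR-gamma expression, exposed to compound for 16 hr at 37 C.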

T1 sequence (P35557 whole entry, looked up): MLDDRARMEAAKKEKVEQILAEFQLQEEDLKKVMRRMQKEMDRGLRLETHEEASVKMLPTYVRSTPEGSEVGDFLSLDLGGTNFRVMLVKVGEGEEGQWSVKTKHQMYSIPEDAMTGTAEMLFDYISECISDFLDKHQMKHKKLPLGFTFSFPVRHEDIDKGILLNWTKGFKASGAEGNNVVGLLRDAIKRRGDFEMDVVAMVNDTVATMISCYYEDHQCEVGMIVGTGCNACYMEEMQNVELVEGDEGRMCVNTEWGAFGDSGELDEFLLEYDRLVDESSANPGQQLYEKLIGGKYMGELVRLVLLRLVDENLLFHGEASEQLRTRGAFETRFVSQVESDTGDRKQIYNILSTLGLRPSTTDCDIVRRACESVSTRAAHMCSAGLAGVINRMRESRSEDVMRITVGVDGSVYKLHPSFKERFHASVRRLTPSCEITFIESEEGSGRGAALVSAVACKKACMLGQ
T1 sequence (Q14397 whole entry, looked up): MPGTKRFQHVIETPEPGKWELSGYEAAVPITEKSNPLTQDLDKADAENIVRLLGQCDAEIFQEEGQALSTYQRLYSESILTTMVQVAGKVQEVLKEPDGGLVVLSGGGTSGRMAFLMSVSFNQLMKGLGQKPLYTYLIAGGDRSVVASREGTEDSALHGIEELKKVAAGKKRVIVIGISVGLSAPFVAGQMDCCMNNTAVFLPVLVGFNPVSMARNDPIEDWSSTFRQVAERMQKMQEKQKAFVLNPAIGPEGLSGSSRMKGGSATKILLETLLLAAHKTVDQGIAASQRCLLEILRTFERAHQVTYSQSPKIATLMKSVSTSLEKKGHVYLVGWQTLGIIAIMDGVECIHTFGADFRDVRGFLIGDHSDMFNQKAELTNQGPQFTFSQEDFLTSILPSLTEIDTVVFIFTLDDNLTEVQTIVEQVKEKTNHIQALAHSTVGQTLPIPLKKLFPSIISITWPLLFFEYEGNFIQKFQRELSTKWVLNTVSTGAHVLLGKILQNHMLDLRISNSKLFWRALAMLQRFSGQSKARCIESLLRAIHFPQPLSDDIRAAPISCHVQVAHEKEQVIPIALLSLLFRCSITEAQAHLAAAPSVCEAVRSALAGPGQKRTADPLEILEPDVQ

Nc1ncnc2c1c(I)cn2[C@@H]1C[C@H](N)[C@@H](O)[C@H]1O
active: Potency [2] 20.6 µM
inactive: Potency [1] | outcome [3] | Potency [4] | Potency [5] | max response [6] 12.6%

Nc1nc(Cl)nc2c1ncn2[C@@H]1O[C@H](CO)[C@@H](O)[C@H]1O
inactive: Potency [7] | Potency [2] | outcome [3] | Potency [4] | Potency [5] | max response [6] 6.66%

CCCCCC(O)c1cccc(OCc2ccc3ccccc3n2)c1 (stereo not drawn)
inactive: Potency [7] | Potency [2] | outcome [3] | Potency [4] | Potency [5] | max response [6] 5.39%

NC[C@H]1O[C@@H](n2cnc3c(N)ncnc32)[C@H](O)[C@@H]1O
inactive: Potency [7] | Potency [2] | outcome [3] | Potency [4] | Potency [5] | max response [6] -2.15%

NC(N)=NC(=O)c1nc(Cl)c(N2CCCCCC2)nc1N
inactive: Potency [1] | Potency [2] | outcome [3] | Potency [4]
active: Potency [6] 0.891 µM

NC(=O)C(=O)O
inactive: Potency [7] | Potency [2] | outcome [3] | Potency [4] | Potency [5] | max response [6] 24.1%

O=C1/C(=C/c2ccsc2)CC/C1=C\c1cccs1
inactive: Potency [7] | outcome [3] | Potency [4] | max response [6] 30.3%
active: Potency [2] 18.4 µM

CCN(CC)c1ncnc2c1ncn2[C@@H]1O[C@H](COP(=O)(O)OP(=O)(O)C(Br)(Br)P(=O)(O)O)[C@@H](O)[C@H]1O
inactive: Potency [7] | Potency [2] | outcome [3] | Potency [4] | max response [6] -1.02%

CCCCCCCCCCCCCCCCCC(=O)OC(CC(=O)O)C[N+](C)(C)C (stereo not drawn)
inactive: Potency [7] | Potency [2] | outcome [3] | Potency [4] | max response [6] -2.89%

O=C(CCCCCN1CCN(c2ccccc2-c2ccccc2)CC1)NC1CCCc2ccccc21 (stereo not drawn)
inactive: Potency [7] | Potency [2] | outcome [3] | Potency [4]

C=CC(C)=C[C@@]1(C)SC(=O)C(C)=C1O
inactive: Potency [7] | Potency [2] | outcome [3] | Potency [4] | Potency [5] | max response [6] 15.5%

CN(C)C(N)=NCCC[C@H](N)C(=O)O
inactive: Potency [7] | Potency [2] | outcome [3] | Potency [4] | max response [6] -2.52%

C=C[C@@H]1CN2CC[C@@H]1C[C@H]2[C@H](O)c1ccnc2ccc(OC)cc12
inactive: Potency [7] | Potency [2] | outcome [3] | Potency [4] | Potency [5]
active: Potency [6] 0.296 µM

COc1cc(C(O)CO)ccc1OS(=O)(=O)O (stereo not drawn)
inactive: Potency [7] | Potency [2] | outcome [3] | Potency [4] | Potency [5] | max response [6] 2.33%

CC(N)C(=O)OC(C)(C)Cc1ccc(Cl)cc1 (stereo not drawn)
inactive: Potency [7] | Potency [2] | outcome [3] | Potency [4] | Potency [5] | max response [6] 11% and 11.7%

CC(=O)N[C@H](C(=O)O)C(C)(C)SN=O
inactive: Potency [7] | Potency [2] | outcome [3] | Potency [4] | Potency [5] | max response [6] 7.76%

CCCCC/C=C\CC(O)/C=C/c1cccc(CC(O)CCCCO)n1 (stereo not drawn)
inactive: Potency [7] | Potency [2] | outcome [3] | Potency [4] | Potency [5]

CN=c1nc(-c2ccccc2)n(-c2ccccc2)s1
inactive: Potency [7] | Potency [2] | outcome [3] | Potency [4] | Potency [5]

O=C(O)CNC(=O)C(CS)Cc1ccccc1 (stereo not drawn)
inactive: Potency [7] | Potency [2] | outcome [3] | Potency [4] | Potency [5]

CCCCCCCCCCCCCCCC(=O)OC(C)C
inactive: Potency [8] | max response [9] -10.7% | max response [6] 3.03%

CC(C)OC(=O)c1cc(C(=O)OC(C)C)cc([N+](=O)[O-])c1
inactive: Potency [8] | max response [9] -4.4% | max response [6] 4.99%

NCCO
inactive: Potency [8] | Potency [10] | max response [9] 3.76% | max response [6] 6.49%

CN(C)c1ccc(N=NS(=O)(=O)O)cc1
inactive: Potency [10] | max response [9] -12.4% and -28.6%
active: Potency [8] 54.5 µM | Potency [6] 35.5 µM
